Bioassay records as filed in PubChem.
Hits are enriched below; roughly 4.7% of the tested compounds scored in any of these assays.
FBA Mtb inh – inhibits M. tuberculosis FBA enzyme | P9WQA3 | AID 588726 | inhibition, % at 1 µM | purified M. tuberculosis FBA, fluorescence read-out | actives 2.3% (n = 360,000); in the data active = inhibition above about 27%;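 note: 0% = vehicle and 100% = reference inhibitor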
VHR inh abs – blocks human VHR1 dual specificity phosphatase | P51452 | recombinant VHR phosphatase, pNPP absorbance | inhibition, % at 13.3 µM | actives 0.52% (n = 290,000) | AID 1654; in the data active = inhibition above about 50%
CCHF vOTU inh – CCHFV vOTU protease inhibition; Pep-AMC fluorescence; inhibition, % at 11.5 µM; actives 0.55% (n = 370,000); AID 651958; note: 0% = vehicle wells with enzyme and 100% = no enzyme wells
GDH-TPI counter – GDH-TPI coupled enzyme inhibition counter-screen. actives 1.2% (n = 360,000). GDH-TPI coupled enzyme counterscreen, NADH absorbance. inhibition, % at 4.8 µM;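 note: 0% = DMSO wells and 100% = wells lacking the enzyme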
RecA splice inh – inhibitors of M. tuberculosis RecA intein splicing; actives 0.75% (n = 290,000); cell-free RecA intein splicing, fluorescence; P9WHJ3; inhibition, % (no concentration beside the values); in the data active = inhibition above about 30%;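 note: 0% = vehicle wells and 100% = reference inhibitor control wells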
Target sequence (P9WHJ3 whole entry, looked up, canonical isoform): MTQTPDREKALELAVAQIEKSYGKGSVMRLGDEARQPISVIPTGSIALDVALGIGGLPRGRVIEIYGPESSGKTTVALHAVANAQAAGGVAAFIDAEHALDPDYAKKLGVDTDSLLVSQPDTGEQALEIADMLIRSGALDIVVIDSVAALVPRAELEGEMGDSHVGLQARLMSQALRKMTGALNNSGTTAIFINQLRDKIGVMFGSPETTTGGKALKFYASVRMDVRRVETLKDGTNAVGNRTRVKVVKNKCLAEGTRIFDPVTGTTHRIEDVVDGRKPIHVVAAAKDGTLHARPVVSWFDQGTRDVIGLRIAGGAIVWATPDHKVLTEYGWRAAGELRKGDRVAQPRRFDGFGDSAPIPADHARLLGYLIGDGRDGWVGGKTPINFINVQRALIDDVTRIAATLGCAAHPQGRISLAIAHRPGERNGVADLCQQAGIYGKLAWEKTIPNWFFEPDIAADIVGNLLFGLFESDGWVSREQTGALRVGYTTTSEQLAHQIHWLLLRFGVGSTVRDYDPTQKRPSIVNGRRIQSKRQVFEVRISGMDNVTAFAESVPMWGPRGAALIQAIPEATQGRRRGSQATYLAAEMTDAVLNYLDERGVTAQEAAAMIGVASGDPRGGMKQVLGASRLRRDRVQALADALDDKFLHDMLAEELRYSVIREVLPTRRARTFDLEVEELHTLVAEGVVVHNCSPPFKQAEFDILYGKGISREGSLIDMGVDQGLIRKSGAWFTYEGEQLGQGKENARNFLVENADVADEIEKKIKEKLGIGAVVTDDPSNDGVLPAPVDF
3CLpro inhibitor – SARS-CoV 3CLpro protease inhibition | recombinant SARS-CoV 3CLpro, quenched FRET peptide cleavage | inhibition, % at 6 µM | actives 0.14% (n = 290,000) | AID 1706; in the data active = inhibition above about 12%
GFP chromophore – counter-screen GFP chromophore formation inhibition. EC50, µM. actives 83% (n = 2,100). cell-free GFP chromophore formation, fluorescence. AID 434968. shares compounds with RecA splice inh; call rule not given here
Numbers without * were called inactive; x = not tested or not shown; + = active, no number. Cut-off read from the data, not from the text of the source, unless noted: active = inhibition above about 30%; inactive = the rest.

SMILES | FBA Mtb inh | VHR inh abs | CCHF vOTU inh | GDH-TPI counter | RecA splice inh | 3CLpro inhibitor | GFP chromophore
CN1C(=O)/C(=N\OC(=O)c2cccc3ccccc23)c2ccccc21 | 4 | 8 | 9 | -4 | 38* | -5 | 32*
Cc1cccc(C)c1-n1nnnc1C1c2ccccc2C(=O)N1C1CC1 (stereo unspecified) | x | x | 5 | x | x | x | x
CCCCCCCCCC[N+](C)(C)CC/C=C1/c2ccccc2Sc2ccc(Cl)cc21 | 0 | 22 | x | 4 | 69* | 1 | 12*
Cc1ccc(CNS(=O)(=O)c2c(C)nc3scc(C)n3c2=O)cc1 | 2 | 22 | 12 | 5 | 6 | 6 | x
Cc1ccc(S(=O)(=O)NN2C(=O)c3ccccc3NC2c2ccccc2)cc1 (stereo unspecified) | 20 | -2 | -2 | 4 | 0 | 2 | x
O=C(O)CCCN1C(=O)/C(=C\C(Cl)=C\c2ccccc2)SC1=S | -1 | 10 | -13 | 4 | 46* | 3 | >38
CC(C)S(=O)(=O)C1=NSC2=NC(=O)/C(=C\c3ccc(OC(=O)c4ccco4)cc3)C(=N)N21 | 1 | -5 | 13 | 13 | 34* | 3 | >38
COC(=O)c1c(NC(=O)/C=C/C(=O)O)sc(Cc2ccccc2)c1C | -1 | -1 | x | 9 | 51* | 10 | 24*
Cc1ccc(NC(=O)CSc2ncnc3ccccc23)cc1S(=O)(=O)N1CCCCCC1 | -2 | -12 | 12 | 14 | 31* | -1 | >38
Cc1ccc(C(c2c(C)[nH][nH]c2=O)c2c(C)[nH][nH]c2=O)cc1[N+](=O)[O-] | 2 | 4 | -17 | 0 | 99* | 7 | 0.49*
Cc1cccc(NC(=O)C2CCN(C(=O)NCc3ccccc3)CC2)c1C | 5 | 7 | 5 | 5 | 1 | 3 | x
O=[N+]([O-])c1cc(S(=O)(=O)C(F)(F)F)ccc1Sc1nc2ccccc2[nH]1 | -3 | 0 | 13 | 3 | 82* | -2 | 1.5*
C=CCN(CC#Cc1ccccn1)Cc1ccc(OC)cc1OC | x | x | 3 | x | x | x | x
Nc1ccc2nc(Cc3ccccc3)[nH]c2c1 | 1 | 23 | -10 | 6 | 30* | 3 | >38
COc1ccc2oc(=O)c(C(=O)Nc3ccccc3C)cc2c1 | -1 | 26 | -4 | 16 | -5 | -4 | x
Cc1ccc(Sc2c(C)[nH]n(C(C)(C)C)c2=O)cc1 | -2 | 37 | 2 | 9 | 50* | 6 | 40*
CC(C)(C)c1ccc(C(=O)Nc2c3c(nn2C(C)(C)C)CS(=O)(=O)C3)cc1 | 2 | 28 | -6 | 4 | -3 | 2 | x
COc1cccc(OCc2cc(C(=O)N3CCNC(=O)C3Cc3ccccc3)no2)c1 (stereo unspecified) | 1 | 1 | 14 | -2 | 1 | 11 | x
Nc1cc(N)c(OCC(F)(F)F)cc1OCC(F)(F)F | 0 | 28 | x | 25 | 92* | 1 | 7.6*
CCN(C(=O)C1CCN(c2ncccn2)CC1)c1ccccc1 | x | x | -8 | x | x | x | x
O=c1c(N2CCOCC2)coc2ccccc12 | 9 | 8 | -9 | 9 | -7 | -3 | x
Cc1nn(-c2ccccc2)c(Cl)c1/C=C1\SC(=S)N(CCCCCC(=O)O)C1=O | -2 | 9 | 25 | 5 | 37* | 6 | 28*
Nc1nc(-c2ccc(Br)cc2)c(S(=O)(=O)c2ccccc2)s1 | -1 | -2 | -12 | 0 | 81* | 4 | >38
CCN1CCN(c2c(Cl)cccc2NC(=O)c2ccc3c(c2)OCCO3)CC1 | 0 | -1 | 3 | -2 | 31* | 2 | >38
NNc1n[nH]c(=S)n1N | 0 | -12 | 16 | -1 | 78* | 1 | >38
SMILES | FBA Mtb inh | VHR inh abs | CCHF vOTU inh | GDH-TPI counter | RecA splice inh | 3CLpro inhibitor | GFP chromophore
Cc1cc(C)n(-c2ccc([N+](=O)[O-])cc2)n1 | 2 | 0 | -10 | 15 | 43* | 3 | >38
CN1OC[C@@H]2CN(C(=O)NC3CCCCC3)[C@H](c3ccc(N4CCCCC4)cc3)C[C@@H]21 | 1 | x | 0 | x | x | x | x
O=C(Cn1ncc2c([nH]c3ccccc32)c1=O)Nc1cccnc1 | 7 | -32 | -8 | 1 | -3 | 0 | x
Cc1ccc(NC(=O)C(=Cc2ccc(C(=O)O)cc2)C(=O)Nc2ccc(C)cc2C)c(C)c1 | 4 | 1 | x | 13 | 83* | -1 | 7.6*
O=C(COc1ccc2c(c1)oc(=O)c1ccccc12)N[C@@H](Cc1c[nH]c2ccccc12)C(=O)O | 7 | 12 | -2 | 10 | 12 | 8 | x
CC1=NN(c2ccccc2)C(=O)/C1=C/c1cccs1 | 1 | 2 | 16 | 16 | 85* | -2 | 6*
c1ccc(CCNCc2cccs2)cc1 | 2 | 5 | -7 | 7 | 33* | 1 | >38
O=c1c(-c2ccccc2)nc2ccccc2n1C(c1ccccn1)c1nc2ccccc2[nH]1 (stereo unspecified) | x | x | -11 | x | x | x | x
CCCCN(CC)CCCNC(=O)c1cn(CC(C)C)c(=O)c2c1c1ccccc1n2C | 20 | 27 | -31 | 7 | -1 | 0 | x
Cc1ccc2c(c1)c1c3n2CCN(C(=O)CCl)C3CCC1 (stereo unspecified) | 0 | -2 | -15 | 2 | 73* | -3 | 7.3*
Cc1c(Cc2ccccc2)c(=O)oc2c(C)c(OC(C)C(=O)NCC3CCC(C(=O)O)CC3)ccc12 (stereo unspecified) | 15 | 24 | -6 | -10 | 0 | 1 | x
COc1cc(C(c2c(C)[nH][nH]c2=O)c2c(C)[nH][nH]c2=O)cc(Br)c1OC | -2 | 28 | -6 | -1 | 99* | 2 | 0.63*
C[C@H](O)[C@@H]1C(=O)N2CCc3c([nH]c4c(-c5ccccc5)cccc34)[C@@H]2C[C@@H]1N(C)C(=O)/C=C/c1ccccc1 | x | x | -10 | x | x | x | x
COC(=O)C1CN(C#N)N(c2ccc(Cl)cc2)C12c1ccccc1-c1ccccc12 (stereo unspecified) | -1 | 12 | x | 5 | 44* | 2 | 9.8*
Cc1cc(C(=O)CN2C(=O)c3ccccc3C2=O)c(C)n1C1CC1 | 2 | 22 | 2 | 10 | 98* | -4 | >38
Cc1cccc(C(=O)NCC(c2cccs2)N2CCOCC2)c1 (stereo unspecified) | 0 | x | 6 | 4 | 1 | x | x
COc1ccccc1NC1=C(N2CCCCC2)C(=O)c2ccccc2C1=O | -4 | 12 | x | 0 | 79* | -4 | 17*
CCn1c2ccccc2c2cc(NC(=O)COC(=O)c3ccc(F)cc3Cl)ccc21 | x | x | 4 | x | x | x | x
Cc1cc(C)nc(NC(=O)/C=C/c2ccccc2Cl)c1 | 2 | 22 | 11 | 8 | -2 | -5 | x
Cc1ccc2oc(=O)c(-c3ccc(O)cc3)c(C)c2c1 | 0 | x | -1 | 4 | x | x | x
COc1cc(C(c2c(C)[nH][nH]c2=O)c2c(C)[nH][nH]c2=O)cc([N+](=O)[O-])c1O | -12 | 16 | 13 | 13 | 97* | 3 | 0.45*
CCc1oc2ccccc2c1C(=O)c1cc(Br)c(O)c(Br)c1 | 20 | 12 | 18 | 18 | 26 | 4 | 18*
CCOC(=O)CN1C(=O)C(CC)Oc2ccccc21 (stereo unspecified) | 0 | 3 | 2 | -1 | 2 | -3 | x
CN(Cc1ccc(F)cc1)S(=O)(=O)c1nnc(NC(=O)c2ccccc2)s1 | 6 | -27 | 4 | 21 | -3 | 3 | x
